Assay outcomes: PubChem, National Center for Advancing Translational Sciences (NCATS)
Sampled rows, rich in hits. Any-hit rate of the full collection: about 19%.
TDP1 cell noCPT: qHTS for Inhibitors of human tyrosyl-DNA phosphodiesterase 1 (TDP1): qHTS in cells in absence of CPT; Potency, µM (titrated, usually from 46.2 µM), for the others: at the highest dose activity change, negative = growth inhibition, usual class: inhibitors; AID 686978, 2013; DT40 Tdp1-/- hTDP1 cells, no CPT, ATP luminescence, 48 h; 15% of 420,000 active; also: nearly all actives have a fitted effect of over 55% in size
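DT40 Tdp1-/-;hTDP1 cells, no CPT (DMSO vehicle only), 400 cells/well; compounds pin-transferred; ≥48 hr, 37 °C; CellTiter-Glo 30 min RT dark, luminescence read.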
TDP1 inh: inhibitors of human tyrosyl-DNA phosphodiesterase TDP1 | recombinant TDP1, AlphaScreen DNA substrate cleavage | AID 485290 | 0.28% of 350,000 active | Potency, µM (series often up to 130 µM), inactives show at the highest dose activity change, negative = inhibition, actives largely listed as inhibitors; also: nearly all actives have a fitted effect of over 40% in size
Target sequence (Q9NUW8 whole entry, looked up): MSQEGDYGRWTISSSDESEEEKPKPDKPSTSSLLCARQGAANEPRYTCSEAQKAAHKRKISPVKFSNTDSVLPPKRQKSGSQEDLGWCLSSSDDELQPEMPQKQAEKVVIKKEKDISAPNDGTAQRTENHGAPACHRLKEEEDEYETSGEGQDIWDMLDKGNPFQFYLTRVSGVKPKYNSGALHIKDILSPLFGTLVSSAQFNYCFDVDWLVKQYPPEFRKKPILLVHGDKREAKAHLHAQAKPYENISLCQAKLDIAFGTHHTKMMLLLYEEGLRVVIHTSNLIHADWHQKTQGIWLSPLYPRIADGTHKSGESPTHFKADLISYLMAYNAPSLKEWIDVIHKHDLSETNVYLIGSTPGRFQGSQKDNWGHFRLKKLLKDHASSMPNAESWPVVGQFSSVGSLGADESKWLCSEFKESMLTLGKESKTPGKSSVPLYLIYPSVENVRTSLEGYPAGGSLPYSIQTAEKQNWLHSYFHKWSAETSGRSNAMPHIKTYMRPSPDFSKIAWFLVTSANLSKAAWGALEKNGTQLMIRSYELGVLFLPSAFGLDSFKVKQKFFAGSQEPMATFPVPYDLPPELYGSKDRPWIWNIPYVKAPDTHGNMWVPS
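E. coli-derived human Tdp1, 1 nM final. Cpd preinc 15 min RT; substrate 15 nM final, 5 min RT; AS bead mix 10 ug/ml final, 10 min RT. Signal loss = tyrosine-FITC cleavage. No-enzyme wells = max signal.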
RORgamma inh: blocks mouse ROR gamma transcriptional activity; 5.4% of 310,000 active; AID 2551; Drosophila S2 Gal4-RORgamma UAS-luciferase reporter, 20 h; Potency, µM (highest dose often 53.6 µM), for the others: at the highest dose activity change, negative = inhibition, most hits filed as inhibitors; P51450; also: nearly all actives have a fitted effect of over 60% in size
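Compounds are pin-transferred onto Drosophila Schneider cells expressing a copper-inducible Gal4–ROR gamma transactivation domain fusion. After 1 hr, copper sulfate is added to 700 uM final; luciferase is read 20 hr later.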
DT40 TDP1 CPT: growth inhibition of DT40 Tdp1-/-;hTDP1 cells with camptothecin (screen for TDP1 inhibitors) | chicken DT40 Tdp1-/-;hTDP1 cells + 20 nM CPT, ATP luminescence, 48 h | Potency, µM (highest dose often 46.2 µM), inactives show at the top dose activity change, negative = growth inhibition, hits mostly inhibitors | 12% of 420,000 active; also: nearly all actives have a fitted effect of over 55% in size
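Cell growth measured by CellTiter-Glo luminescence after a minimum 48 h, 37 C compound exposure with 20 nM CPT in Tdp1-knockout DT40 cells stably expressing hTDP1, seeded 400/well; qHTS titration format.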
VP16 counter: Gal4-VP16 reporter inhibition counter-screen; 3.5% of 310,000 active; Potency, µM (top dose mostly 53.6 µM), inactives show at the top dose activity, negative = inhibition, usual class: inhibitors; Drosophila S2 Gal4-VP16 UAS-luciferase, luminescence, 20 h; AID 2546;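 also: Gal4-VP16 expression switched on by copper sulfate through the metallothionein promoter; nearly all actives have a fitted effect of over 50% in size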
* marks the source's active call; other numbers are inactive results; ? = inconclusive; . = not tested or not shown; ! = not active in a repeat; [ ] = dose if it differs, or a comment. Calls follow the shape of the dose curve; as a rule, active = well fitted curve in the direction sought with a large enough effect; inconclusive = small, poorly fitted or top-dose-only effect, or another doubt; inactive = no such curve, though single readings can be large; an effect the other way counts as inactive or inconclusive. % is scaled to controls: 0 for no effect and ±100 for the full control effect; potency is read from the fitted curve at half-maximal effect.

SMILES | TDP1 cell noCPT | TDP1 inh | RORgamma inh | DT40 TDP1 CPT | VP16 counter
CCOc1ccc(C(=O)NC(=S)Nc2cccnc2)cc1 | -22.1% | -0.6% | -16.3% | -0.8% | 0.2%
COc1ccc(C(=O)Nc2ccc(Br)cn2)cc1S(=O)(=O)N1CCOCC1 | -6.2% | 1.2% | . | -5.9% | .
CCOC(=O)Cc1csc(NC(=O)NC2(C(F)(F)F)Oc3ccccc3O2)n1 | -26.6% | 5.1% | -26.8% | -16.5% | -18.7%
CCN(CC)c1ccc(-c2nn3c(-c4ccccc4OC)nnc3s2)cc1 | 1.16µM* | -2.9% | ? | 1.3µM* | 14.1µM*
S=C(NCCc1ccccc1)NCc1cccs1 | 9.4% | 5.6% | 11.2µM* | -29.1% | -83.6%
COc1ccc(Cl)cc1NC(=O)c1c(NCc2cccnc2)sc2c1CCC(C)C2 (centres undefined) | 4.61µM* | 9.5% | . | 3.66µM* | .
Cc1cccc(N2CCN(C(C(=O)NCc3ccccc3)c3ccc(F)cc3)CC2)c1C (centres undefined) | 20.6µM* | . | . | 23.1µM* | .
C=CCc1cccc2cc(-c3nc4ccc(C)cc4[nH]3)c(=O)oc12 | -20.2% | 0.5% | . | -3.1% | .
COCCNc1nc(-c2ccccc2)nc2ccccc12 | ? | 2.8% | -12.2% | 3.4% | -2.7%
COc1ccc(C(CC(=O)O)NC(=O)c2cc3cc(Br)ccc3oc2=O)cc1OC (centres undefined) | -12.3% | 4.6% | -14.4% | 4.9% | 3.4%
O=C(Nc1cccc2cccnc12)c1ccccc1 | . | -0.5% | . | . | .
O=Cc1ccccc1Oc1nc(N2CCOCC2)nc(N2CCOCC2)n1 | ? | 5.5% | -9.1% | -4.4% | -5.5%
CCCCCCSc1cc(-c2nc3cnccn3c2NCc2ccccc2)ccc1OC | ? | -8.5% | . | ? | .
COc1ccc(/C=N\NC(=O)c2c(C)nc3ccc(Br)cn23)cc1 | 0.731µM* | 5.3% | 10µM* | 0.581µM* | -102.2%
COc1ccccc1-c1ccc2ncnc(NCc3cnc(C)cn3)c2c1 | 18.4µM* | . | ? | ? | ?
COc1cc(F)ccc1-c1cc(C(=O)NCc2cc(C(F)(F)F)cc(C(F)(F)F)c2)[nH]n1 | -15.5% | . | . | ? | .
CCN(Cc1ccccc1)c1ccc(/C=C/c2ccnc3ccccc23)cc1 | 11.2µM* | . | . | ? | .
CC1CN(CC(=O)NCc2ccccc2)CC(C)O1 (centres undefined) | -15.2% | . | -3.3% | 11.8% | -11.6%
CCOC(=O)c1c(NC(=O)C2=C(C)NC(=S)NC2c2ccc(CC)cc2)sc(C)c1C (centres undefined) | . | 7.1% | 3.55µM* | . | 7.94µM*
Cc1ccc(CN2CCC(CNc3ncnc4onc(-c5ccc(Cl)cc5)c34)CC2)cc1 | 16.4µM* | -5.3% | . | 18.4µM* | .
Cc1ccc(N(CC(C)C)S(=O)(=O)c2nnc(NC(=O)c3cccs3)s2)cc1 | 23.1µM* | 1.3% | . | ? | .
COc1ccccc1NC(=O)C/C(N)=N/OCC(=O)Nc1cccc(Cl)c1 | -19.2% | 0.2% | . | -21.1% | .
CC(C)(C)CC(C)(C)N=C1Nc2ccc(Cl)cc2NC12C[C@H]1CCC(=O)N3CC[C@@H](C2)[C@@H]13 (some centres undefined) | 12.6µM* | . | . | ? | .
CN(C)CCCNC(=O)c1cc(C(=O)c2ccccc2F)c[nH]1 | -19.6% | . | 22.0% | -11.9% | 4.2%
CCc1nc2ccc(C(=O)NCc3ccc4c(c3)OCO4)cn2c1N(C)Cc1ccc(OC)cc1 | 23.1µM* | . | . | 18.4µM* | .
Cc1cc2c(c(-c3cnccn3)c1)OC(CNC(=O)C1CCCN(C)C1)C2 (centres undefined) | -19.7% | . | . | 28.7%[9.04 µM] | .
S=c1[nH]nc(-c2ccco2)n1/N=C/c1ccc(Cl)cc1 | -8.1% | 9.5% | 4.47µM* | 0.1% | 3.98µM*
